Our source for the inhibition values is PubChem BioAssay AID720704 (The Scripps Research Institute Molecular Screening Center, 2013).

Molecules are shown by their SMILES. Among all 370,000 compounds or so, about 660 (0.18%) were called active. Rule as the data show it: active = inhibition above about 11%; inactive = the rest. Only a selection was taken, and actives are over-represented in it overall.

The target of the test is 1-phosphatidylinositol 4,5-bisphosphate phosphodiesterase beta-3 (Homo sapiens) (UniProt Q01970). The test is described as follows: human PLC-beta3 inhibitors, primary screen, biochemical, fluorescence (AID 720704).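 Also: 0% = median of compound wells on plate and 100% = full blocker control.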 To be noted: Purified PLC-beta3, fluorogenic substrate, at 12.2 µM, hits give high values.
Sequence of 1-phosphatidylinositol 4,5-bisphosphate phosphodiesterase beta-3 (Homo sapiens) (Q01970 whole entry, looked up): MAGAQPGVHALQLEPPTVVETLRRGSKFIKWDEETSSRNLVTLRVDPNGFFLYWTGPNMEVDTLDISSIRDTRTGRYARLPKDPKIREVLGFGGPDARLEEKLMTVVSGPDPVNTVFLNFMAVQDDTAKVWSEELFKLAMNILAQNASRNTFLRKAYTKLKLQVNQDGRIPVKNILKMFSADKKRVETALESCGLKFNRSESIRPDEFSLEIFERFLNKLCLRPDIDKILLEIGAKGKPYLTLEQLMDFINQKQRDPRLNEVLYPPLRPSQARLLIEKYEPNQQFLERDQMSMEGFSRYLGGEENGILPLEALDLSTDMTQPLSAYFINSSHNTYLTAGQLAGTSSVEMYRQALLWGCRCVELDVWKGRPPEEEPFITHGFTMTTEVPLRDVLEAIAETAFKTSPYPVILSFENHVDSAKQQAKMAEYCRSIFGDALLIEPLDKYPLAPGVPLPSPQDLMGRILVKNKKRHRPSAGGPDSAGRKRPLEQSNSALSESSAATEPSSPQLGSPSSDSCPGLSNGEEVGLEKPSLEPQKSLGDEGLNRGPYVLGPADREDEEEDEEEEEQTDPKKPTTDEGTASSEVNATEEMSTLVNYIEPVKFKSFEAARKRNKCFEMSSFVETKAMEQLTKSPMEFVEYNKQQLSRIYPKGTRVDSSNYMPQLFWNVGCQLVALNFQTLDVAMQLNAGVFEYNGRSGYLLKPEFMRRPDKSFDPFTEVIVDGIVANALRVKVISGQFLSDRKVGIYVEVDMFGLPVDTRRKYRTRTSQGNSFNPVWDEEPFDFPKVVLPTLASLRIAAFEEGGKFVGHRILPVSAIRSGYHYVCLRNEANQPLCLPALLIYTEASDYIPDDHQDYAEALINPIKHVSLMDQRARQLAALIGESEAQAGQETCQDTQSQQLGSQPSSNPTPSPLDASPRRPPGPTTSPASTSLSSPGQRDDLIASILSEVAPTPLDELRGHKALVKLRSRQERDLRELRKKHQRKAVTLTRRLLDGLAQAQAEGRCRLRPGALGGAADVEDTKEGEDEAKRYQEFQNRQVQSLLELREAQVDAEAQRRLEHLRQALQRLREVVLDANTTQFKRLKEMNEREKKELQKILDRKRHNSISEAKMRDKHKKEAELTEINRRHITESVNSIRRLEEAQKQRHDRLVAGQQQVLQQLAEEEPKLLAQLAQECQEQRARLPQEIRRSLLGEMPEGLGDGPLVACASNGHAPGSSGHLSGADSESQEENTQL
As for `CC(C)c1ccc(Nc2nnc(SCC(=O)c3nnc(-c4ccccc4)o3)s2)cc1`, the inhibition is -19.6% (inactive).

Consider `CCOC(=O)N1CCN(Cc2nc(Cc3cccc(C(F)(F)F)c3)no2)CC1`, for which the inhibition was -6.49% (inactive).

With `O=S1(=O)C[C@@H](N2CCN(CCO)CC2)[C@H](COCc2ccccc2)N1`, the inhibition was -7.43% (inactive).

In the case of `O=CN1CCN(C(=O)c2ccc3c(c2)OCO3)CC1`, the inhibition is -2.96% (inactive).

In the case of `Cc1cccc(OCc2nnc(SCc3nc4cc(C(F)(F)F)ccc4c(=O)[nH]3)o2)c1`, the inhibition is -14.6% (inactive).

In the case of `C=C(Cl)COC(=O)C1C2C=CC(C2)C1C(=O)O` (centres undefined), the inhibition is -0.54% (inactive).

For the molecule `Oc1oc(-c2ccccc2Br)nc1/C=N/c1ccccn1`, the inhibition was -19.8% (inactive).

For `CC(=O)O[C@@]1(C(C)=O)CCC2[C@H]3C=C(C)C4=CC(=O)CC[C@@]4(C)C3CC[C@]21C` (some centres undefined), the inhibition is -4.21% (inactive).

`OCC1OC(n2cnc3c(N4CCCC4)ncnc32)C(O)C1O` (centres undefined): the inhibition was -4.64% (inactive).

Turning to `CCOCCCNC(=O)C1(O)c2cc(Br)ccc2NC(=O)N1c1ccc(C)c(C)c1` (centres undefined), the inhibition was 0.25% (inactive).

As for `CC(C)CCN(C(=O)c1csnn1)C(C(=O)NC1CCCC1)c1ccccc1` (centres undefined), the inhibition was -3.64% (inactive).

Regarding `Cc1ccccc1N1CCN(C2CCCN(C(=O)c3cn4c(C)cccc4n3)C2)CC1` (centres undefined), the inhibition is -10.2% (inactive).

For the molecule `Cn1ncc2c(Nc3cccc4ccccc34)ncnc21`, the inhibition was -6.23% (inactive).

As for `CCCCc1nc2ccccc2c(NC(=O)CN2CCN(C)CC2)c1CCC`, the inhibition is 32% (active).

Take `O=C(NCc1ccco1)c1nn2cccnc2c1Cl`: the inhibition is -10.8% (inactive).

Turning to `O=C(NC(CC(=O)N1CCN(c2ccccc2)CC1)c1ccccc1)c1ccccc1Cl` (centres undefined), the inhibition was 2.68% (inactive).

Take `C=CC[C@@H](CC(=O)NCCO)C(=O)N[C@H](C)COC(=O)[C@@H](CC=C)CC(=O)OC(C)(C)C`: the inhibition was 12.3% (active).

`CC(N=Cc1nc(-c2ccccc2)oc1O)c1ccccc1` (centres undefined): the inhibition is 15.1% (active).

Take `O=C(c1ccc(F)cc1)N1CCCC(C(=O)N2CCCCC2)C1` (centres undefined): the inhibition was -6.9% (inactive).

Take `Cn1ncc2c(NNC(=O)Cc3cccc4ccccc34)ncnc21`: the inhibition is 1.27% (inactive).

Turning to `CCOC(=O)c1cnc(-n2nc(C)cc2C)nc1NNc1cc(C)nc(-c2ccccc2)n1`, the inhibition is 1.49% (inactive).

Consider `COc1ccc(Br)cc1CN(C)C(=O)C1CC(=O)N(C2CCCC2)C1` (centres undefined), for which the inhibition is -3.09% (inactive).

As to `CC(=O)N1c2ccc(S(=O)(=O)N3CCCC(C(=O)NCc4ccc(Cl)cc4)C3)cc2CC1C` (centres undefined), the inhibition is -2.78% (inactive).

Consider `CC(=O)n1cc([C@H]2C=C(C(=O)N3CCOCC3)O[C@@H](OCc3ccc(CO)cc3)C2)c2ccccc21`, for which the inhibition is -5.02% (inactive).

Turning to `O=C(CN(CC1CCCO1)C(=O)CNS(=O)(=O)c1ccc(F)cc1)NCc1ccco1` (centres undefined), the inhibition is 1.51% (inactive).

Regarding `CCC(=O)c1ccc(OCC(=O)OCC(=O)N2CCc3ccccc3C2)cc1`, the inhibition was -10.2% (inactive).

For the molecule `COc1cc(OC)cc(C(=O)OCC(=O)Nc2sccc2C(N)=O)c1`, the inhibition is -6.31% (inactive).

As to `COC(=O)CN1C(=O)C(O)=C(C(C)=O)C1c1ccc([N+](=O)[O-])cc1` (centres undefined), the inhibition is 13.8% (active).

On to `Cc1ccc(S(=O)(=O)N2CCC(C(=O)N[C@@H](C)C(=O)NCc3ccco3)CC2)cc1`, for which the inhibition is 0.13% (inactive).

Usually inhibition stands for the change of the read-out against control, counted positive when it falls.
